# Screens as filed in PubChem BioAssay.
# This is a sample that favours compounds with a hit; in the whole collection about 5.2% have one here.
# Tau ThT inhib = qHTS for Inhibitors of Tau Fibril Formation, Thioflavin T Binding | recombinant tau K18 P301L, heparin-induced fibrillization, ThT fluorescence | Potency, µM (top dose mostly 57.4 µM), inactives show at the highest dose activity, negative = inhibition, most hits filed as inhibitors | actives 2.1% (n = 270,000) | AID 1460, 2008; note: potency is the fitted concentration of half-maximal effect; nearly all actives have a fitted effect of over 55% in size
# Target sequence (P10636 561-689 P618L limits assumed): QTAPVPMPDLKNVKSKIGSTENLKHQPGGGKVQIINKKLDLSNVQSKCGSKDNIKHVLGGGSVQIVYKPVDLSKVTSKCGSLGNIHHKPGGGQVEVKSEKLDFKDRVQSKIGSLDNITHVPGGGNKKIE
#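 Heparin-induced (20 uM) aggregation of recombinant human K18 P301L tau, 15 uM unlabeled with 0.24 uM labeled, pH 7 acetate buffer, 6 hr at 37 C with compound. Fibrils quantified by 30 uM ThT fluorescence after 1 hr ambient incubation.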
# Sfp PPTase inh = qHTS Assay for Inhibitors of Bacillus subtilis Sfp phosphopantetheinyl transferase (PPTase) | 4'-phosphopantetheinyl transferase ffp (Bacillus subtilis), Q9F4F7 | Biochemical Sfp PPTase activity, qHTS | Potency, µM, for inactives: largest response in the series, negative = inhibition, usual class: inhibitors | actives 3.5% (n = 310,000);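 note: the enzyme is Sfp with the accession as filed and its product quenches rhodamine fluorescence; potency is the fitted concentration of half-maximal effect; 0% = enzyme reaction without inhibitor and -100% = no enzyme wells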
#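 Reaction rates are the 30-min fluorescence difference (ex 525, em 598 nm) in wells containing 15 nM Sfp, 5 uM rhodamine-CoA and 12.5 uM BHQ-2-YbbR at pH 7.6 with 10 mM MgCl2.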
# Tau fluor cs = Counterscreen qHTS for Inhibitors of Tau Fibril Formation, Fluorescence Polarization. Potency, µM (doses to about 57.7 µM), without a hit: at the top dose activity change, negative = decrease. actives 0.93% (n = 280,000). tau K18 P301L (four-repeat tau fragment) Alexa594 fluorescence, heparin fibrillization; note: potency is the fitted concentration of half-maximal effect; nearly all actives have a fitted effect of over 55% in size
#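 Human K18 P301L tau (15 uM unlabeled plus 0.24 uM Alexa 594-labeled, final) in 100 mM sodium acetate pH 7 was mixed with compound and 20 uM heparin and incubated 6 hr at 37 C.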
# Coupling enz = qHTS Assay for Inhibitors of Fructose-1,6-bisphosphate Aldolase from Giardia Lamblia: Coupling assay counterscreen; coupling enzyme system counterscreen, AmpLite Red fluorescence; activity change, negative = inhibition, % at 58.2 µM, hits read low; actives 0.67% (n = 290,000); in the data active = activity change below about -30%
#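 Fluorescence at 525 nm excitation and 598 nm emission measured inhibition of the coupled detection system without aldolase. Compounds (at 57.5 uM final) were preincubated 10 min at room temperature with coupling enzyme reagent before a 20 min substrate/AmpLite Red step.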
# Tau fibril FP = qHTS for Inhibitors of Tau Fibril Formation, Fluorescence Polarization; K18 P301L tau heparin fibrillization, Alexa594 FP, 6 h; actives 0.39% (n = 280,000); AID 1468, 2008; Microtubule-associated protein tau (Homo sapiens), P10636; Potency, µM (top dose mostly 57.7 µM), without a hit: at the top dose activity, negative = inhibition, hits mostly inhibitors; note: potency is the fitted concentration of half-maximal effect; nearly all actives have a fitted effect of over 55% in size
#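 Steps: dispense K18 P301L tau (15 uM plus 0.24 uM Alexa 594 tracer, final) in pH 7 sodium acetate; add compound; add heparin (20 uM final); incubate 6 hr, 37 C; add ThT (30 uM final); after 1 hr ambient, read FP.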
# * marks the source's active call; other numbers are inactive results; ? = inconclusive; . = not tested or not shown; ! = a repeat was not active; [ ] = dose if it differs, or a comment. Unless noted, calls come from the whole dose curve; as a rule, active = well fitted curve in the direction sought with a large enough effect; inconclusive = small, poorly fitted or top-dose-only effect, or another doubt; inactive = no such curve, though single readings can be large; an effect the other way counts as inactive or inconclusive. Unless noted, % is set by controls: 0 for no effect and ±100 for the full control effect.
SMILES,Tau ThT inhib,Sfp PPTase inh,Tau fluor cs,Coupling enz,Tau fibril FP
COc1cc(/C=N/NC(=O)C2COc3ccccc3O2)ccc1O (stereo not drawn),?,8%,-19%,-1,-2%
O=C1c2sc3nc4n(c(=O)c3c2CCC1Br)CCCCC4 (stereo not drawn),?,20µM*,?,-62*,?
CC(=O)Nc1ccc(N=Nc2ccc(O)cc2)cc1,7.9µM*,12%,-25%,0,4%
CCn1cc2nc(SCc3ccccc3Cl)n(Cc3ccc(OC)cc3)c(=O)c2n1,-11%,.,-17%,.,0%
Cc1ccc(/C=C(\CCC(=O)O)c2nc3ccccc3s2)cc1[N+](=O)[O-],?,-2%,11%,1,6%
Fc1ccc(-n2ncc3c(Nc4ccc5c(c4)OCCO5)ncnc32)cc1,?,.,11µM*[quencher],.,9%
CC(C)(Oc1ccc(CCNC(=O)c2ccc(-c3ccccc3)o2)cc1)C(=O)O,-20%,15%,-5%,6,?
CC(Nc1cc(N2CCN(C(=O)C(C)(C)C)CC2)ccc1[N+](=O)[O-])c1ccccc1 (stereo not drawn),?,5%,-16%,-9,1%
CCCC(=O)Nc1cc(C)c(NC(=O)c2ccccn2)cn1,-6%,?,-10%,0,-4%
Cc1cc(Nc2cccc(Cl)c2)nc2ccc(NC(=O)Cc3c(F)cccc3Cl)cc12,?,.,7.9µM*[quencher],.,-13%
Clc1ccc(Nc2ccc(NCc3ccccc3)nn2)cc1,?,-18%,13µM*[quencher],-3,14%
CC(=O)Nc1cccc(-c2nnc(SCC(=O)c3cc([N+](=O)[O-])ccc3Cl)o2)c1,?,.,20µM*[quencher],.,-10%
CC1CN(C(=O)N2CCC(C(=O)N3CCN(c4ccccc4)CC3)CC2)c2cc(Cl)ccc2O1 (stereo not drawn),?,.,-5%,.,-11%
Cc1c(C(=O)NC(=S)Nc2ccc(NC(=O)c3cccs3)cc2)oc2ccccc12,?,8.9µM*,?,7,5%
COc1ccc(NC(=S)NCc2ccc(S(N)(=O)=O)cc2)c(OC)c1,-5%,32µM*,-8%,0,3%
CCCCOC(=O)c1c(C)oc2c1cc(NS(=O)(=O)c1cc(OC)ccc1OC)c1ccccc12,?,.,?,.,-4%
COC(=O)c1c(SCC(=O)NC2CCCCC2)[nH]c2ccccc2c1=O,.,-7%,.,.,.
COc1ccc(-c2noc(-c3ccc(N4CCN(c5ccccc5OC)CC4)c([N+](=O)[O-])c3)n2)cc1,-9%,.,-10%,.,-12%
COc1ccc(-c2cn3c(n2)sc2cc(C(=O)NCCCN4CCCCCC4)ccc23)cc1,-7%,.,-6%,.,2%
O=C(Cn1c2ccccc2c(=O)c2ccccc21)N/N=C/c1ccc(N2CCCC2)c([N+](=O)[O-])c1,2%,-11%,5%,-2,7%
C=C1C2c3ccccc3C(CC2(C)O[Si](C)(C)C)N1C(=O)OC (stereo not drawn),9%[11.5 µM],-1%,2%[11.6 µM],-1,4%[11.6 µM]
O=C(O)c1cc(N(Cc2ccccc2O)Cc2cc(O)ccc2O)ccc1O,18µM*,18µM*,?,-1,-6%
CCn1c(SCC(=O)N/N=C/c2ccc(C)o2)nnc1-c1ccc(C(C)(C)C)cc1,-12%,-7%,-2%,-1,2%
CCCCC(=O)Nc1ccc(C(=O)OCc2cc(=O)n3ccsc3n2)cc1,-8%,.,-17%,.,-4%
O=C(O)/C=C\C(=O)Nc1ccc(N2CCN(c3ccc(Cl)c(Cl)c3)CC2)cc1,2.2µM*,-21%,?,3,?
SMILES,Tau ThT inhib,Sfp PPTase inh,Tau fluor cs,Coupling enz,Tau fibril FP
C/C(=N/Nc1ncc(C(F)(F)F)cc1Cl)c1ccncc1,-17%,56µM*,-12%,2,-4%
COc1cc(C2NC(=O)C(C#N)=C(S)N2c2ccc(C)cc2)ccc1OC(C)C (stereo not drawn),8%,?,8%,1,1%
Nc1nc(SCC(=O)NCCCN2CCOCC2)nc2sc3c(c12)CCC3,-5%,28µM*,-10%,1,1%
COc1cc2c(=O)c(S(=O)(=O)c3ccc(C)cc3)cn(Cc3cccc(C)c3)c2cc1OC,-7%,.,-18%,.,-5%
Cc1c(CNC2CCCCC2)c(C(=O)O)c(C)n1Cc1ccc(Cl)cc1,-9%,.,-4%,.,3%
Cc1cccc(NC(=S)NCC23C=CC(O2)C2C(=O)N(c4ccc(Cl)cc4)C(=O)C23)c1 (stereo not drawn),-12%,35µM*,-2%,1,17%
CN(C)CCOCCOc1ccccc1-c1ccccc1,2%,79µM*,-6%,.,4%
O=S(=O)(NCc1ccco1)c1ccc(S(=O)(=O)N2CCCC2)cc1,6%,3.2µM*,9%,-4,7%
N#CCSc1n[nH]c2nc3c(c(=O)n12)C1(CCCCC1)Cc1ccccc1-3,.,50µM*,?,-2,14%
O=C(/C=C/c1ccco1)N(Cc1cccc(Cl)c1)C1CCS(=O)(=O)C1 (stereo not drawn),?,32µM*,-19%,2,?
CC(C)c1ccc(NC(=O)CN2C(=O)CSc3ccc(S(=O)(=O)N4CCCC4)cc32)cc1,-1%,.,-26%,.,-9%
Cc1occc1C(=O)N=Nc1c(O)n(C)c2ccccc12,?,0%,5%,5,-4%
Cc1ccc(NC(CC(=O)c2ccccc2)c2ccc(F)cc2)cc1 (stereo not drawn),-33%,10%,?,-6,6%
Cn1c(=O)c2c(nc(Br)n2CCCc2ccccc2)n(C)c1=O,4%,?,0%,-2,-2%
COc1cccc(-n2nc(C(=O)O)c3ccccc3c2=O)c1,-6%,-25%,-4%,3,-2%
O=[N+]([O-])c1cccc(CN2C(COCc3ccccc3)CCC=CS2(=O)=O)c1 (stereo not drawn),.,11%,.,0,.
CCOc1ccccc1C1C(C(=O)Nc2ccccc2)=C(C)Nc2c(C(=O)Nc3ccc(F)cc3)cnn21 (stereo not drawn),-2%,.,-17%,.,?
COc1ccc(Cl)cc1C(=O)Nc1ccc2nc(Nc3cccc(Cl)c3)cc(C)c2c1,?,.,16µM*[quencher],.,15%
CCOc1ccc(C(=O)NCC(c2ccc3c(c2)OCO3)N2CCN(C)CC2)cc1 (stereo not drawn),-9%,.,-9%,.,-10%
COc1ccc(N2C(S)=C(C#N)C(=O)NC2c2ccc(OC)c(OC)c2)cc1 (stereo not drawn),28µM*,22µM*,-25%,6,?
O=C(NCc1ccccn1)/C(=C/c1ccco1)NC(=O)c1ccccc1,-14%,79µM*,1%,-1,15%
O=c1cc(O)c2sc(Nc3ccc(Cl)c(F)c3)nc2[nH]1,16µM*,?,?,2,13µM*
